Source: PubChem BioAssay (NMMLSC)
Only some compounds are listed: those with a hit (about 0.92% of all), similar ones and a draw of the others.
RPL19A TOR yeast: modulators of TOR pathway RPL19A-GFP in S. cerevisiae | 330,000 compounds, 0.3% hits | percent response vs DMSO, % at 10 µM | S. cerevisiae RPL19A-GFP strain, flow cytometry, 3 h; stronger effect = lower value;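 active = percent response vs DMSO below 50%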;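 also: median channel GFP fluorescence of the barcoded RPL19A-GFP strain; ratio of sample median GFP to plate DMSO average so 100% = DMSO; lower means less RPL19A-GFP as with rapamycin TOR inhibition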
MEP2 TOR yeast: modulators of TOR pathway MEP2-GFP in S. cerevisiae; 330,000 compounds, 0.51% hits; S. cerevisiae MEP2-GFP strain, flow cytometry GFP, 3 h; 100% = DMSO control level; AID 2016; GFP response vs DMSO, % at 10 µM;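 active = GFP response versus DMSO above a set limit, roughly screen mean plus 3 SD, cut at about 180% in these data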;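 also: median GFP fluorescence of the barcode-gated MEP2-GFP cells per well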
AGP1-GFP MLPCN: alters AGP1-GFP fluorescence in TOR pathway yeast screen | S. cerevisiae AGP1-GFP multiplex flow cytometry, 3 h; GFP as percent of DMSO wells | GFP response vs DMSO, % at 10 µM | 320,000 compounds, 0.02% hits | AID 2066;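 active = GFP response relative to DMSO above a set limit, near screen average plus 3 SD, cut at about 150% in these data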;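 also: median GFP channel fluorescence of the gated AGP1 strain per well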
CIT2 TOR yeast: yeast TOR pathway CIT2-GFP modulation; S. cerevisiae CIT2-GFP strain, flow cytometry, 3 h; 100 means same as DMSO wells; GFP response vs DMSO, % at 10 µM; 320,000 compounds, 0.065% hits; AID 2029;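 active = GFP response relative to DMSO above a set limit, near the screen mean plus 3 SD, cut at about 150% in these data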;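 also: ratio of well median GFP fluorescence to mean of DMSO wells on the plate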
LAP4 TOR yeast: modulators of TOR pathway LAP4-GFP in S. cerevisiae; S. cerevisiae LAP4-GFP multiplex, flow cytometry GFP, 3 h; median GFP as percent of DMSO wells; GFP response vs DMSO, % at 10 µM; 320,000 compounds, 0.34% hits; AID 2023;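 active = GFP response vs DMSO above a set limit, about the screen mean plus 3 SD, cut at about 150% in these data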
LAP4-GFP pick2: second confirmation of modulators of TOR reporter LAP4-GFP in yeast; shares compounds with LAP4 TOR yeast; S. cerevisiae LAP4-GFP strain, flow cytometry GFP, 3 h; GFP response vs DMSO, % at 10 µM; 590 compounds, 20% hits;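 active = GFP signal as percent of the solvent control above about 150%, meaning raised reporter expression, limit read from the data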;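 also: ratio of well median GFP fluorescence to plate DMSO mean so 100% = DMSO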
MEP2 cherry2: second confirmation of modulators of TOR reporter MEP2-GFP in yeast; shares compounds with LAP4 TOR yeast; S. cerevisiae MEP2-GFP strain, flow cytometry GFP, 3 h; GFP response vs DMSO, % at 10 µM; 590 compounds, 10% hits;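 active = GFP signal above 150% of the solvent control wells, that is a rise of more than half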;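 also: median channel GFP fluorescence of all gated yeast cells per well; ratio of median GFP to plate DMSO average so 100% = DMSO level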
RPL19A GFP CP2: second confirmation of modulators of TOR reporter RPL19A-GFP in yeast. shares compounds with LAP4 TOR yeast. S. cerevisiae RPL19A-GFP strain, flow cytometry GFP, 3 h; stronger effect = lower value; 100% means same as DMSO wells. GFP response vs DMSO, % at 10 µM. 590 compounds, 3% hits;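 active = under 65% GFP response relative to DMSO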;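 also: median GFP channel fluorescence per well over the all cells gate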
CIT2 GFP CP2: yeast CIT2-GFP TOR reporter modulation, second cherry pick. S. cerevisiae CIT2-GFP strain, flow cytometry GFP, 3 h; DMSO control wells read 100%. GFP response vs DMSO, % at 10 µM. 590 compounds, 8% hits. shares compounds with LAP4 TOR yeast. AID 2624;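 active = GFP response vs DMSO above about 150%, limit read from the data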;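 also: median green fluorescence per well over all gated yeast cells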
AGP1-GFP pick2: second confirmation of modulators of TOR reporter AGP1-GFP in yeast; AID 2643; percent response vs DMSO, % at 10 µM; S. cerevisiae AGP1-GFP strain, flow cytometry GFP, 3 h; shares compounds with LAP4 TOR yeast; 590 tested, under 10 active;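 active = over 150 percent of DMSO response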;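 also: median GFP channel fluorescence over all cells without mother daughter split; sample median GFP divided by mean DMSO control so 100% equals DMSO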
s288c autofluor: yeast s288c autofluorescence artifact, counter-screen; shares compounds with LAP4 TOR yeast; AID 2757; 610 tested, under 10 active; S. cerevisiae s288c, 520 nm autofluorescence, flow cytometry, 3 h; stronger effect = higher value; zero means same as solvent-only cells; fluorescence change (kMESF span) at 33 µM;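 active = fluorescence span over the dose series, or activity score, above about 33, limit read from the data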
The depositor's hits bear a star; / = no result shown.

SMILES | RPL19A TOR yeast | MEP2 TOR yeast | AGP1-GFP MLPCN | CIT2 TOR yeast | LAP4 TOR yeast | LAP4-GFP pick2 | MEP2 cherry2 | RPL19A GFP CP2 | CIT2 GFP CP2 | AGP1-GFP pick2 | s288c autofluor
O=[N+]([O-])c1cc2cccnc2c2ncccc12 | 102 | 102 | 104 | 102 | 109 | / | / | / | / | / | /
CCN1/C(=C/c2ccc3cc(C)ccc3[n+]2CC)Sc2ccc3sccc3c21 | 90 | 588* | 124 | 366* | 300* | / | / | / | / | / | 8.8
Nc1nc(NCCc2ccccc2)nc(NCc2ccccc2)c1[N+](=O)[O-] | 102 | 105 | 93 | 98 | 98 | / | / | / | / | / | /
O=[N+]([O-])c1ccc(O)c(/C=N/Nc2ccccn2)c1 | 66 | 122 | 92 | 133 | 237* | 284* | 180* | 90 | 131 | 97 | 2.3
Cc1ccc(C(=O)/C=C/C(=O)c2ccc(C)cc2)cc1 | 97 | 93 | 84 | 93 | 168* | / | / | / | / | / | 0.61
O=C(COc1ccccc1)NNC(=S)NC(=O)c1ccc(Cl)cc1Cl | 109 | 119 | 98 | 92 | 219* | 260* | 185* | 83 | 122 | 117 | 1.4
O=S1(=O)C=C(Sc2nc3ccccc3s2)c2ccccc21 | 92 | 91 | 90 | 87 | 172* | 175* | 106 | 104 | 141 | 94 | 0.2
O=C1N=c2ccccc2=C1c1c(O)n(-c2cccc(F)c2)[nH]c1=O | 77 | 97 | 89 | 74 | 200* | 147 | 105 | 94 | 110 | 94 | /
COc1ccc(OC)c(NC(=O)COC(=O)CCCN=C2NS(=O)(=O)c3ccccc32)c1 | 86 | 110 | 106 | 84 | 163* | 100 | 102 | 100 | 98 | 101 | /
CC1=CC(=O)C(C(C)C)=C/C1=N/OS(=O)(=O)c1ccccc1 | 73 | 77 | 98 | 75 | 216* | / | / | / | / | / | 2.8
CCOC(=O)/C(C#N)=C/C1=C(N2CCOCC2)C(C)(C)OCC1 | 101 | 100 | 109 | 100 | 110 | / | / | / | / | / | /
C/C(=N/NC(=O)c1ccc(C(C)(C)C)cc1)c1ccccn1 | 99 | 104 | 96 | 95 | 194* | / | / | / | / | / | 0.82
Cc1ccc(N2C(=O)C(Cl)=C(Nc3c(C)n(C)n(-c4ccccc4)c3=O)C2=O)cc1 | 104 | 103 | 101 | 95 | 102 | / | / | / | / | / | 0.3
Cc1cccc(S(=O)(=O)NC2CCCCCCC2)c1 | 95 | 91 | 93 | 89 | 92 | / | / | / | / | / | /
Cc1cc(OC2CCCCC2)nc(NCc2ccccc2)n1 | 100 | 104 | 100 | 100 | 109 | / | / | / | / | / | /
COc1ccc(C(=O)N2CCN(c3ccccc3Cl)CC2)cc1S(=O)(=O)NC1CC1 | 98 | 96 | 97 | 94 | 95 | / | / | / | / | / | /
CC1CCN(C2(O)C(=O)Nc3ccc(Br)cc32)CC1 (stereo unspecified) | 97 | 98 | 101 | 96 | 104 | / | / | / | / | / | /
CCc1noc(C)c1C(=O)Nc1cc(S(=O)(=O)N2CCOCC2)ccc1N1CCN(CC)CC1 | 97 | 99 | 104 | 104 | 103 | / | / | / | / | / | /
